Our source for the GFP response vs DMSO values is PubChem BioAssay AID504321 (NMMLSC, 2011).

Values without a mark were called inactive. The source made the active and inactive calls.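 Rule for the calls: active = GFP response vs DMSO above 150% with enough events counted; inconclusive = fewer than 70 events counted for a yeast strain; inactive = the rest.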

This assay is described as follows: MEP2-GFP expression modulation in yeast, confirmation, flow cytometry, third cherry pick, S. cerevisiae (AID 504321).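 Note: median per-cell GFP fluorescence by flow cytometry across all yeast cells; ratio of sample to DMSO median GFP so 100% equals the DMSO level.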 As to conditions: S. cerevisiae MEP2-GFP strain, 3 h, at 10 µM, stronger effect = higher value. Background: A flow cytometer gives signals particle by particle.
Consider `O=C(N/N=C/c1ccccc1O)c1cccc2ccccc12`, for which the GFP response vs DMSO is 110%.

`CS(=O)(=O)Oc1ccc(Br)c2cccnc12`: the GFP response vs DMSO was 110%.

On to `CCC(=O)Nn1cnc2c(c1=O)C1(CCCCC1)Cc1ccccc1-2`, for which the GFP response vs DMSO was 110%.

Consider `CNc1nc(N)c([N+](=O)[O-])c(Nc2ccccc2OC)n1`, for which the GFP response vs DMSO is 105%.

As to `COc1ccc(N/C(C)=C/C(=O)c2ccccc2)cc1`, the GFP response vs DMSO was 103%.

For `C/C(=N\NC(=O)c1cccc2ccccc12)c1cccnc1`, the GFP response vs DMSO is 108%.

In the case of `Nc1cc(C(=O)O)c(N)c2c1C(=O)c1ccccc1C2=O`, the GFP response vs DMSO is 110%.

Consider `C=CCNc1nc(N)c([N+](=O)[O-])c(Nc2ccccc2OC)n1`, for which the GFP response vs DMSO was 103%.

`CCc1sc(C(=O)Nc2nc(-c3ccccn3)cs2)cc1C`: the GFP response vs DMSO was 114%.

In the case of `Cc1cccc(Nc2cc(=O)[nH]c(=O)[nH]2)c1C`, the GFP response vs DMSO is 114%.

For `C/C(=N\NC(=O)c1ccccc1)c1ccccc1F`, the GFP response vs DMSO is 116%.

For the compound `COc1ccccc1-c1cc(C(F)(F)F)nc(S(=O)(=O)CCCC(=O)NC(C)C)n1`, the GFP response vs DMSO was 110%.

On to `CCN(CC)C(=O)Oc1ccnc2cc(Cl)ccc12`, for which the GFP response vs DMSO is 110%.

Turning to `COCCNc1nc(N)c([N+](=O)[O-])c(Nc2ccc(F)cc2)n1`, the GFP response vs DMSO is 105%.

On to `CC1=CN2C(=N)/C(=C/c3ccc([N+](=O)[O-])o3)C(=O)N=C2S1`, for which the GFP response vs DMSO was 5270% (active).

With `OCc1ccnc2c(O)cccc12`, the GFP response vs DMSO was 108%.

Regarding `O=C(Nc1nc(-c2ccccn2)cs1)c1ccccc1-n1cnnn1`, the GFP response vs DMSO was 94.7%.

For the compound `Cc1ccc2c(C)ccc(O)c2n1`, the GFP response vs DMSO is 114%.

On to `CSc1nc(Nc2ccc(Cl)cc2)c(C#N)c(=O)[nH]1`, for which the GFP response vs DMSO is 108%.

Turning to `COc1ccccc1Nc1nc(NCCC(C)C)nc(N)c1[N+](=O)[O-]`, the GFP response vs DMSO is 105%.

For `Cc1ccc(C(=O)Nc2nc(-c3ccccn3)cs2)o1`, the GFP response vs DMSO was 103%.

Regarding `CC1=CN2C(=N)/C(=C/c3ccc(C)o3)C(=O)N=C2S1`, the GFP response vs DMSO is 105%.

Turning to `CCCOCc1ccc(O)c2ncccc12`, the GFP response vs DMSO was 110%.

On to `CCN(CC)c1ncnc2ccc(Br)cc12`, for which the GFP response vs DMSO was 114%.

For the compound `Cc1ccc(-c2cc(C(F)F)nc(S(C)(=O)=O)n2)cc1`, the GFP response vs DMSO is 121%.

Take `CCN(CC)C(=O)Oc1cc(=O)n(C)c2ccccc12`: the GFP response vs DMSO is 112%.

As for `Cc1cn2c(N)c(C=C3C=C(Cl)C(=O)C(Cl)=C3)c(=O)nc2s1`, the GFP response vs DMSO is 112%.

Regarding `COc1ccc(Nc2nc(NN)nc(C)c2[N+](=O)[O-])cc1`, the GFP response vs DMSO was 101%.

Take `COc1cc(OC)cc(C(=O)Nc2ccc(-c3nc4ccccc4o3)cc2)c1`: the GFP response vs DMSO was 110%.

On to `Nc1c(O)ccc2c1C(=O)c1ccccc1C2=O`, for which the GFP response vs DMSO is 105%.

Regarding `Cc1ccc2c(Cl)cc(Cl)c(O)c2n1`, the GFP response vs DMSO was 168% (active).

Regarding `Nn1cnc2c(c1=O)C1(CCCCC1)Cc1ccccc1-2`, the GFP response vs DMSO was 116%.

With `O=C(Nc1cccc2ccccc12)ON=C1CCCCC1`, the GFP response vs DMSO is 121%.

For the compound `O=C(Nc1ccccc1Cl)ON=C1c2ccccc2-c2ccccc21`, the GFP response vs DMSO is 108%.

Turning to `NC(=O)COc1cccc2cccnc12`, the GFP response vs DMSO is 108%.

For the compound `Cc1ccc(NN2C(=O)C=C(c3ccccc3)C2=O)cc1`, the GFP response vs DMSO was 140%.

On to `COc1ccccc1Nc1nc(NCCCN(C)C)nc(N)c1[N+](=O)[O-]`, for which the GFP response vs DMSO was 112%.

For `CN(C)CCCNc1cc(O)c2ncccc2c1`, the GFP response vs DMSO is 118%.

Regarding `Cc1ccc2c(Cl)cc(Cl)c(OCC(=O)O)c2n1`, the GFP response vs DMSO is 108%.
